In the antibiotic and cytotoxicity screens of Wong et al. (2023) one finds cytotoxicity call data, which are given here for 47 compounds.

Structures are written as SMILES. The campaign covered roughly 39,000 compounds. About 3,300 (8.5%) were called active. Only a selection was taken, and actives are over-represented in it overall.

For this experiment, the system named is HepG2. Put plainly: cytotoxicity call (relative viability < 0.9). The conditions noted are these: 10 µM.
With `C[C@@H]1CCCCO[C@H](CN(C)Cc2ccc(Cl)c(Cl)c2)[C@@H](C)CN([C@H](C)CO)C(=O)c2cc(NC(=O)Nc3ccccc3)ccc2O1`, the cytotoxicity call was “inactive”. Regarding `CSc1cccc2sc(Nc3ccc(Cl)cc3)nc12`, the cytotoxicity call was “inactive”. In the case of `C[C@H]1CCCCO[C@H](CN(C)S(=O)(=O)c2ccc(Cl)cc2)[C@@H](C)CN([C@@H](C)CO)C(=O)c2cc(NC(=O)Nc3cccc4ccccc34)ccc2O1` it was “inactive”; in that of `CC(C)NC(=O)Nc1ccc2c(c1)CC(=O)N([C@H](C)CO)C[C@@H](C)[C@@H](CN(C)S(=O)(=O)c1ccc(Cl)cc1)O2`, “inactive”. As for `Cc1ccc(S[C@]2(C(=O)NCCCN(C)C)CC(=O)N(Cc3ccccc3Cl)[C@@H]2c2ccc(CO)cc2I)cc1`, the cytotoxicity call is “inactive”. In the case of `C[C@@H]1CCCCO[C@H](CN(C)S(=O)(=O)c2ccccc2)[C@@H](C)CN([C@@H](C)CO)C(=O)c2cc(NC(=O)Nc3cccc4ccccc34)ccc2O1` it was “inactive”. In the case of `C=C(C)C1CCC2(CO)CCC3(C)C(CCC4C5(C)CCC(O)C(C)(C)C5CCC43C)C12` (configuration not stated) it was “active”; in that of `CN1CCN(C(=O)C[C@@H]2CC[C@H]3[C@@H](COC[C@H](O)CN3C(=O)C3CCOCC3)O2)CC1`, “inactive”; in that of `O=C(C[C@H]1CC[C@H]2[C@@H](COC[C@@H](O)CN2S(=O)(=O)c2cccc(F)c2)O1)NCc1ccc2c(c1)OCO2`, “inactive”. In the case of `C[C@@H]1CC[C@@]2(OC1)O[C@H]1C[C@H]3[C@H]4C[C@@H](O)[C@H]5C[C@@H](O[C@@H]6O[C@H](CO)[C@H](O[C@@H]7O[C@H](CO)[C@@H](O)[C@H](O[C@@H]8OC[C@@H](O)[C@H](O)[C@H]8O)[C@H]7O[C@@H]7O[C@H](CO)[C@@H](O)[C@H](O)[C@H]7O)[C@H](O)[C@H]6O)CC[C@]5(C)[C@@H]4CC[C@]3(C)[C@H]1[C@@H]2C` it was “active”; in that of `CN[C@H]1[C@@H](O[C@H]2[C@@H](O[C@H]3[C@@H](O)[C@@H](O)[C@@H](NC(=N)N)[C@@H](O)[C@@H]3NC(=N)N)O[C@@H](C)[C@@]2(O)C=O)O[C@@H](CO)[C@@H](O)[C@@H]1O.CN[C@H]1[C@@H](O[C@H]2[C@@H](O[C@H]3[C@@H](O)[C@@H](O)[C@@H](NC(=N)N)[C@@H](O)[C@@H]3NC(=N)N)O[C@@H](C)[C@@]2(O)C=O)O[C@@H](CO)[C@@H](O)[C@@H]1O.O=S(=O)(O)O.O=S(=O)(O)O.O=S(=O)(O)O`, “inactive”. As to `C[C@@H]1CCCCO[C@@H](CN(C)Cc2ccccc2)[C@H](C)CN([C@@H](C)CO)C(=O)c2cc(NC(=O)Nc3ccccc3)ccc2O1`, the cytotoxicity call was “active”. As to `O=C(CN1CCOCC1)N[C@@H]1CC[C@H](CCn2cc(C3CCCC3)nn2)O[C@@H]1CO`, the cytotoxicity call is “inactive”. Consider `COc1ccc(CN(C)C[C@H]2OCCCC[C@@H](C)Oc3ccc(NC(=O)c4ccncc4)cc3C(=O)N([C@@H](C)CO)C[C@@H]2C)cc1`, for which the cytotoxicity call was “inactive”. In the case of `CC(C)/C=C1\CC/C(=C\c2ccc(C(F)(F)F)cc2)C1=O` it was “active”. In the case of `C[C@H](CO)N1C[C@H](C)[C@H](CN(C)S(=O)(=O)c2ccc(Cl)cc2)Oc2ccc(NC(=O)Cn3cnnn3)cc2CC1=O` it was “inactive”; in that of `Cc1ccc(S(=O)(=O)Nc2ccc3c(c2)C(=O)N([C@H](C)CO)C[C@@H](C)[C@H](CN(C)CC2CCCCC2)OCCCC[C@@H](C)O3)cc1`, “inactive”.

As to `C[C@H](CO)N1C[C@H](C)[C@H](CN(C)C(=O)Cc2ccccc2)OCCCC[C@H](C)Oc2ccc(NC(=O)Nc3ccc4c(c3)OCO4)cc2C1=O`, the cytotoxicity call is “active”. With `C[C@H](CO)N1C[C@H](C)[C@@H](CN(C)C(=O)Nc2cccc3ccccc23)OCCCC[C@H](C)Oc2ccc(NS(=O)(=O)c3cccs3)cc2C1=O`, the cytotoxicity call was “active”. `C[C@@H]1CN([C@H](C)CO)C(=O)c2cc(C#CCN(C)C)cnc2O[C@H]1CN(C)Cc1ccc2c(c1)OCO2`: the cytotoxicity call is “inactive”. In the case of `O=C(NO)c1ccc(C(=O)N/N=C/[C@H](O)[C@@H](O)[C@H](O)[C@H](O)CO)cc1` it was “inactive”; in that of `C=CCC[C@@H](Cc1ccc(F)cc1)C(=O)OC[C@@H](NC(=O)[C@@H](CC=C)CC(=O)N(CCO)Cc1ccccc1)C(C)(C)C`, “inactive”.

As to `O=c1c(O)c(-c2ccc(O)c(O)c2)oc2cc(O)cc(O)c12`, the cytotoxicity call was “inactive”. Consider `C[C@@H]1CCCCO[C@@H](CN(C)C(=O)NC2CCCCC2)[C@@H](C)CN([C@@H](C)CO)C(=O)c2cc(NS(=O)(=O)c3ccc(F)cc3)ccc2O1`, for which the cytotoxicity call was “inactive”. In the case of `C[C@@H]1CN([C@@H](C)CO)S(=O)(=O)c2ccc(/C=C/c3ccccc3)cc2O[C@H]1CN(C)C(=O)Nc1cc(F)ccc1F` it was “inactive”.

For the compound `C[C@@H]1CN([C@H](C)CO)C(=O)Cc2cc(NC(=O)NC3CCCCC3)ccc2O[C@@H]1CN(C)Cc1ccc(C(=O)Nc2ccccc2N)cc1`, the cytotoxicity call was “active”. In the case of `OC[C@@H]1CC[C@@H]2O[C@H](CCc3ccc(C#Cc4ccccc4)cc3)[C@H](n3cc(-c4ccccc4)nn3)C[C@@H]2O1`, the cytotoxicity call was “inactive”. For `COc1ccc(NC(=O)Nc2ccc3c(c2)C(=O)N([C@@H](C)CO)C[C@H](C)[C@@H](CN(C)C(=O)Nc2c(C)noc2C)OCCCC[C@H](C)O3)cc1`, the cytotoxicity call was “inactive”. In the case of `COc1ccc(S(=O)(=O)N(C)C[C@H]2Oc3ccc(NS(=O)(=O)c4c(C)noc4C)cc3C(=O)N([C@H](C)CO)C[C@@H]2C)cc1`, the cytotoxicity call is “inactive”. For `C/C=C/C(=O)c1cc(Cl)ccc1O`, the cytotoxicity call is “inactive”.

Take `C[C@H](N[P@@](=O)(OC[C@H]1O[C@@H](n2ccc(N)nc2=O)C(F)(F)[C@@H]1O)Oc1ccccc1)C(=O)OCc1ccccc1`: the cytotoxicity call was “inactive”. In the case of `Cc1ccc(S(=O)(=O)Nc2ccc3c(c2)C(=O)N([C@H](C)CO)C[C@H](C)[C@H](CN(C)Cc2ccc(Cl)c(Cl)c2)O3)cc1` it was “active”; in that of `C[C@@H]1CN([C@H](C)CO)C(=O)Cc2cc(NC(=O)Nc3ccc4c(c3)OCO4)ccc2O[C@@H]1CN(C)Cc1ccc(C(=O)Nc2ccccc2N)cc1`, “active”. For `CCOC(=O)c1ccc(N2NC(=O)/C(=C/c3ccc([N+](=O)[O-])o3)C2=O)cc1`, the cytotoxicity call is “inactive”.

Take `C[C@@H]1CCCCO[C@H](CN(C)S(=O)(=O)c2ccccc2)[C@@H](C)CN([C@H](C)CO)C(=O)c2cc(NC(=O)C3CCCCC3)ccc2O1`: the cytotoxicity call is “inactive”. Turning to `COc1ccc(NC(=O)N(C)C[C@@H]2Oc3ccc(NC(=O)Nc4cccc5ccccc45)cc3CC(=O)N([C@H](C)CO)C[C@H]2C)cc1`, the cytotoxicity call is “inactive”. To `COCCNC(=O)C[C@@H]1C[C@@H]2c3cc(NC(=O)COC)ccc3O[C@@H]2[C@@H](CO)O1` belongs “inactive”; to `C[C@H](CO)N1C[C@H](C)[C@@H](CN(C)C(=O)Nc2ccc(C(F)(F)F)cc2)Oc2ccc(NC(=O)Nc3ccc(C(F)(F)F)cc3)cc2C1=O`, “active”. To `O=C(C[C@@H]1C=C[C@@H](NS(=O)(=O)c2ccccc2)[C@H](CO)O1)NCc1ccncn1` belongs “inactive”; to `C[C@@H]1CCCCO[C@H](CN(C)CC2CCCCC2)[C@@H](C)CN([C@H](C)CO)C(=O)c2cc(NC(=O)Nc3ccc4c(c3)OCO4)ccc2O1`, “inactive”; to `Cc1ccc(S(=O)(=O)Nc2ccc3c(c2)CC(=O)N([C@@H](C)CO)C[C@@H](C)[C@H](CN(C)Cc2ccc(Cl)c(Cl)c2)O3)cc1`, “inactive”.

`C[C@@H]1CN([C@H](C)CO)C(=O)c2cc(NS(=O)(=O)c3ccc(F)cc3)ccc2O[C@@H](C)CCCCO[C@H]1CN(C)S(=O)(=O)c1ccc(Cl)cc1`: the cytotoxicity call is “inactive”. To `C[C@@H]1CCCCO[C@@H](CN(C)S(=O)(=O)c2cccs2)[C@H](C)CN([C@@H](C)CO)C(=O)c2cc(NC(=O)Nc3ccccc3)ccc2O1` belongs “inactive”.

Consider `Cc1noc(C)c1NC(=O)Nc1ccc2c(c1)C(=O)N([C@H](C)CO)C[C@@H](C)[C@H](CN(C)S(=O)(=O)c1ccc(F)cc1)OCCCC[C@@H](C)O2`, for which the cytotoxicity call was “inactive”. In the case of `C=CCC[C@H](Cc1ccc(F)cc1)C(=O)OC[C@H](Cc1c[nH]c2ccccc12)NC(=O)[C@H](CC=C)CC(=O)N[C@@H](CO)Cc1ccccc1` it was “inactive”; in that of `COc1ccc2c3c([nH]c2c1)[C@H](CO)N(C[C@]13CCN(CC1)Cc1ccccc1OC)C(=O)Nc1ccc(cc1)F`, “inactive”. In the case of `C[C@H]1CN([C@@H](C)CO)C(=O)c2c(c3ccccc3n2C)-c2ccccc2CO[C@@H]1CN(C)S(C)(=O)=O`, the cytotoxicity call was “inactive”.
